# Measured values: the supplement of paper PMC8728848
# Many of the other results were omitted from the sample, so the strongest signals are more common in it than they were.
# B1: a L Fucosidase (Streptosporangium roseum), D2B1P1_STRRD (protein)
# chain: MRRKLLLVPAVGLLVIGSIFATQPVASADTPPVYEPTVESLNSHPVPQWFNDDKFGIFIHWGAYSVPAWGPRGSYAEWYGNYMNAGGSATNAHHKATYGQDFNYDAFLQQWKAEKFDPADWVKLFKDAGAKYFVLTSKHHEGMALWDSKSSGRDSVDLGPGRDLAKELFDAARKDEAKLKAGFYYSLYEWYNPAYTGRPATNPYTGAEIPYTGAPGGGDYVKDYMLPQMRELIDGYDPDIIWCDGQWEKPASYWNTAGVIADYYNKALNSGKEVAVANRCKIQSGNLDSPELDFQTPEYTVKPDIDPVKWESSRGIAHSYGYNQNEPEEDHLTSDQLVDSLVDIVSKNGNLLLDIGPKADGTIPEIQRQRLLDIGAWLKANGEAIYGTTYWNRAEEKGGPDDVRYTAKDATLYATALKWPGEQLTLGADLPVDHSTRITMLGSGARLSWSRDEQGRVVVNTPQEAGKHAYVFKIETPGVRSLLRTSSSLAKEIAPGRTISGELTVTNPGKRHTPATKLSLTVPQGWTATLGAPRVRPLGPGESVKVPISVSAPEGVAPAPYTLGLYQRTGRMGTTTALPLTVNRPNLSLGKPATQKSTGYDAPASRAVDGNTGGDWSAGSTTHTAEPEKQAWWQVDLGASARLDSVDVWNRLDCCADRLKDFWVMASDQPFTTDDLDQARTAPGVTAVHVGEQAGSPSKVKLPEGTRGRYVRIQLASPSNPLSLAEVQVRGSMARPNLSLGKPATQKSTGYDAPASRAVDGNTGGDWSAGSTTHTAEPEKQAWWQVDLGASARLDSVDVWNRLDCCADRLKDFWVMASDQPFTTDDLDQARTAPGVTAVHVGEQAGSPSKVKLPEGTRGRYVRIQLASPSNPLSLAEVQVRLEHHHHHHS
# Assays:
# Test in all cases: glycan array binding signal (z-score within array); higher = stronger binding
# Settings in all cases: glycan notation: IUPAC condensed, linker removed
# [1] = molecular target: Gal(b1-4)GlcNAc(b1-3)Gal(b1-4)GlcNAc(b1-3)[Gal(b1-4)GlcNAc(b1-3)Gal(b1-4)GlcNAc(b1-6)]GalNAc
# Summary of the method: (§1)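 Negative Z-scores can be read as non-binding. The Z-score is calculated within each array and then averaged across arrays of one protein sequence at different concentrations or buffers and across linkers. Arrays, 3228 in all, were curated from the Consortium for Functional Glycomics database and kept only where the protein sequence was available.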
# Gal6S(b1-4)Glc = molecular target: Gal6S(b1-4)Glc
# Summary of the method: as §1
# [2] = molecular target: GalNAc(a1-3)GalNAc(b1-3)Gal(a1-4)Gal(b1-4)Glc
# Summary of the method: as §1
# GalNAc(b1-4)GlcNAc = molecular target: GalNAc(b1-4)GlcNAc
# Summary of the method: as §1
# GlcA(b1-3)Gal = molecular target: GlcA(b1-3)Gal
# Summary of the method: as §1
# GlcA(b1-6)Gal = molecular target: GlcA(b1-6)Gal
# Summary of the method: as §1
# [3] = molecular target: GlcNAc(b1-3)Gal(b1-4)GlcNAc(b1-3)Gal(b1-4)GlcNAc(b1-3)Gal(b1-4)GlcNAc(b1-2)[GlcNAc(b1-3)Gal(b1-4)GlcNAc(b1-3)Gal(b1-4)GlcNAc(b1-3)Gal(b1-4)GlcNAc(b1-6)]Man(a1-6)[GlcNAc(b1-3)Gal(b1-4)GlcNAc(b1-3)Gal(b1-4)GlcNAc(b1-3)Gal(b1-4)GlcNAc(b1-2)Man(a1-3)]Man(b1-4)GlcNAc(b1-4)[Fuc(a1-6)]GlcNAc
# Summary of the method: as §1
# [4] = molecular target: GlcNAc(b1-3)Gal(b1-4)GlcNAc(b1-3)Gal(b1-4)GlcNAc(b1-3)Gal(b1-4)GlcNAc(b1-3)Gal(b1-4)GlcNAc(b1-2)Man(a1-3)[GlcNAc(b1-3)Gal(b1-4)GlcNAc(b1-3)Gal(b1-4)GlcNAc(b1-3)Gal(b1-4)GlcNAc(b1-3)Gal(b1-4)GlcNAc(b1-2)Man(a1-6)]Man(b1-4)GlcNAc(b1-4)[Fuc(a1-6)]GlcNAc
# Summary of the method: as §1
# Kdn(a2-3)Gal(b1-4)Glc = molecular target: Kdn(a2-3)Gal(b1-4)Glc
# Summary of the method: as §1
# [5] = molecular target: Man(a1-2)Man(a1-2)Man(a1-3)Man
# Summary of the method: as §1
# [6] = molecular target: Man(a1-2)Man(a1-3)[Man(a1-2)Man(a1-6)]Man(a1-6)[Man(a1-2)Man(a1-2)Man(a1-3)]Man(b1-4)GlcNAc(b1-4)GlcNAc
# Summary of the method: as §1
# Man(a1-3)[Man(a1-6)]Man = molecular target: Man(a1-3)[Man(a1-6)]Man
# Summary of the method: as §1
# [7] = molecular target: Neu5Ac(a2-3)Gal(b1-3)GlcNAc(b1-6)GalNAc
# Summary of the method: as §1
# [8] = molecular target: Neu5Ac(a2-3)Gal(b1-4)GlcNAc(b1-3)Gal(b1-4)GlcNAc(b1-2)Man(a1-3)[Neu5Ac(a2-3)Gal(b1-4)GlcNAc(b1-3)Gal(b1-4)GlcNAc(b1-2)Man(a1-6)]Man(b1-4)GlcNAc(b1-4)GlcNAc
# Summary of the method: as §1
# [9] = molecular target: Neu5Ac(a2-3)Gal(b1-4)GlcNAc(b1-6)[Neu5Ac(a2-3)Gal(b1-3)]GalNAc
# Summary of the method: as §1
# [10] = molecular target: Neu5Ac(a2-6)Gal(b1-3)GlcNAc(b1-3)[Gal(b1-4)GlcNAc(b1-6)]Gal(b1-4)Glc
# Summary of the method: as §1
# Neu5Ac(a2-6)Gal(b1-4)Glc = molecular target: Neu5Ac(a2-6)Gal(b1-4)Glc
# Summary of the method: as §1
# [11] = molecular target: Neu5Ac(a2-6)Gal(b1-4)GlcNAc(b1-2)Man(a1-3)Man(b1-4)GlcNAc(b1-4)GlcNAc
# Summary of the method: as §1
# [12] = molecular target: Neu5Ac(a2-6)Gal(b1-4)GlcNAc(b1-2)[Neu5Ac(a2-6)Gal(b1-4)GlcNAc(b1-4)]Man(a1-3)[GlcNAc(b1-4)][Neu5Ac(a2-6)Gal(b1-4)GlcNAc(b1-4)Man(a1-6)]Man(b1-4)GlcNAc(b1-4)GlcNAc
# Summary of the method: as §1
# [13] = molecular target: Neu5Ac(a2-6)Gal(b1-4)GlcNAc(b1-6)[Gal(b1-3)GlcNAc(b1-3)]Gal(b1-4)Glc
# Summary of the method: as §1
# [14] = molecular target: Neu5Ac(a2-6)GalNAc(b1-4)GlcNAc6S
# Summary of the method: as §1
# [15] = molecular target: Neu5Ac(a2-8)Neu5Ac(a2-3)Gal(b1-3)GalNAc(b1-4)[Neu5Ac(a2-3)]Gal(b1-4)Glc
# Summary of the method: as §1
# [16] = molecular target: Neu5Ac(a2-8)Neu5Ac(a2-3)[GalNAc(b1-4)]Gal(b1-4)Glc
# Summary of the method: as §1
# [17] = molecular target: Neu5Ac(a2-8)Neu5Ac(a2-8)Neu5Ac(a2-3)[GalNAc(b1-4)]Gal(b1-4)Glc
# Summary of the method: as §1
# [18] = molecular target: Neu5Gc(a2-3)Gal(b1-4)GlcNAc(b1-3)Gal(b1-4)GlcNAc(b1-2)Man(a1-3)[Neu5Gc(a2-3)Gal(b1-4)GlcNAc(b1-3)Gal(b1-4)GlcNAc(b1-2)Man(a1-6)]Man(b1-4)GlcNAc(b1-4)GlcNAc
# Summary of the method: as §1
# [19] = molecular target: Neu5Gc(a2-6)Gal(b1-4)GlcNAc
# Summary of the method: as §1
# [20] = molecular target: Neu5Gc(a2-8)Neu5Gc(a2-3)Gal(b1-4)GlcNAc(b1-3)Gal(b1-4)GlcNAc
# Summary of the method: as §1
# [21] = molecular target: Neu5Gc(b2-6)Gal(b1-4)GlcNAc
# Summary of the method: as §1
binder,measurement,setting,value
B1,glycan array binding signal (z-score),[1],-0.245
same,glycan array binding signal (z-score),Gal6S(b1-4)Glc,-0.356
same,glycan array binding signal (z-score),[2],-0.338
same,glycan array binding signal (z-score),GalNAc(b1-4)GlcNAc,-0.528
same,glycan array binding signal (z-score),GlcA(b1-3)Gal,-0.445
same,glycan array binding signal (z-score),GlcA(b1-6)Gal,-0.444
same,glycan array binding signal (z-score),[3],-0.512
same,glycan array binding signal (z-score),[4],1.09
same,glycan array binding signal (z-score),Kdn(a2-3)Gal(b1-4)Glc,-0.16
same,glycan array binding signal (z-score),[5],-0.582
same,glycan array binding signal (z-score),[6],-0.104
same,glycan array binding signal (z-score),Man(a1-3)[Man(a1-6)]Man,0.008
same,glycan array binding signal (z-score),[7],-0.493
same,glycan array binding signal (z-score),[8],0.456
same,glycan array binding signal (z-score),[9],-0.417
same,glycan array binding signal (z-score),[10],-0.585
same,glycan array binding signal (z-score),Neu5Ac(a2-6)Gal(b1-4)Glc,-0.462
same,glycan array binding signal (z-score),[11],-0.533
same,glycan array binding signal (z-score),[12],-0.202
same,glycan array binding signal (z-score),[13],-0.507
same,glycan array binding signal (z-score),[14],-0.481
same,glycan array binding signal (z-score),[15],-0.521
same,glycan array binding signal (z-score),[16],-0.558
same,glycan array binding signal (z-score),[17],-0.388
same,glycan array binding signal (z-score),[18],0.548
same,glycan array binding signal (z-score),[19],-0.317
same,glycan array binding signal (z-score),[20],-0.268
same,glycan array binding signal (z-score),[21],-0.474
